Measured values from PubChem BioAssay (NCATS).
“And” between values parts separate entries of the source, which are not always exact repeats. Identical values can stand only once. Records with an inconclusive call do not appear. Entries that show only a call come without a potency. The source holds several records for some structures; these can differ, active in one and inactive in another. The source made the active and inactive calls. Unless noted, the call rests on the fitted dose curve; in most records, active means well fitted curve in the direction sought with a large enough effect; inconclusive means small, poorly fitted or top-dose-only effect, or another doubt; inactive means no such curve, though single readings can be large; an effect the other way counts as inactive or inconclusive.

Assays:
[1] = P-glycoprotein substrates identified in KB-3-1 adenocarcinoma cell line, qHTS therapeutic library screen (AID 1346986); further: nearly all actives have a fitted effect of over 60% in size;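 further: potency means the concentration at half of the fitted maximal effect; potency is for cytotoxicity meaning loss of cell viability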
Method in brief: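 In 1536-well format, 500 cells/well received pinned compound titrations and were incubated 72 h, 5% CO2. Viability was read by CellTiter-Glo; cytotoxic if AC50 < 10 uM and efficacy >50%.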

[2] = P-glycoprotein substrates identified in KB-8-5-11 adenocarcinoma cell line, qHTS therapeutic library screen (AID 1346987); further: nearly all actives have a fitted effect of over 65% in size; further: potency means the concentration at half of the fitted maximal effect
Method in brief: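 Luminescence from CellTiter-Glo, read 5 min after addition, quantified survival of KB-8-5-11 (P-gp-overexpressing) cells exposed to compounds for 72 h. AC50 was derived from concentration-response curves.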

[3] = NS1 protein of Zika virus - qHTS assay to identify small molecule inhibitors in human HEK 293 cells (AID 1347053); further: nearly all actives have a fitted effect of over 55% in size; further: potency means the concentration at half of the fitted maximal effect
Method in brief: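 In this cell-based screen, HEK 293 cultures received compound for one hour before Zika MR766 at MOI = 0.5. NS1 was quantified 24 hours later by TR-FRET, normalized to virus-free wells and infected wells.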

[4] = Natriuretic polypeptide receptor (hNpr1) antagonism - Pilot counterscreen GloSensor control cell line (AID 1347045; calls by dose curve; further: series mostly up to about 38 µM)
Method in brief: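 Cells were first seeded and incubated overnight at 37C, then loaded with 2% GloSensor substrate for 2 h. Compounds were added for 30 min at room temperature, followed by a baseline read, 50 uM SNP and a final read after 20 min.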

[5] = target: Atrial natriuretic peptide receptor 1 (Homo sapiens) (UniProt P16066); assay: Natriuretic polypeptide receptor (hNpr1) antagonism - Pilot screen (AID 1347049; calls by dose curve;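 further: agonist-evoked cGMP luminescence read 20 min after hNppA addition; series mostly up to about 58 µM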)
Atrial natriuretic peptide receptor 1 (Homo sapiens), sequence (P16066 whole entry, looked up): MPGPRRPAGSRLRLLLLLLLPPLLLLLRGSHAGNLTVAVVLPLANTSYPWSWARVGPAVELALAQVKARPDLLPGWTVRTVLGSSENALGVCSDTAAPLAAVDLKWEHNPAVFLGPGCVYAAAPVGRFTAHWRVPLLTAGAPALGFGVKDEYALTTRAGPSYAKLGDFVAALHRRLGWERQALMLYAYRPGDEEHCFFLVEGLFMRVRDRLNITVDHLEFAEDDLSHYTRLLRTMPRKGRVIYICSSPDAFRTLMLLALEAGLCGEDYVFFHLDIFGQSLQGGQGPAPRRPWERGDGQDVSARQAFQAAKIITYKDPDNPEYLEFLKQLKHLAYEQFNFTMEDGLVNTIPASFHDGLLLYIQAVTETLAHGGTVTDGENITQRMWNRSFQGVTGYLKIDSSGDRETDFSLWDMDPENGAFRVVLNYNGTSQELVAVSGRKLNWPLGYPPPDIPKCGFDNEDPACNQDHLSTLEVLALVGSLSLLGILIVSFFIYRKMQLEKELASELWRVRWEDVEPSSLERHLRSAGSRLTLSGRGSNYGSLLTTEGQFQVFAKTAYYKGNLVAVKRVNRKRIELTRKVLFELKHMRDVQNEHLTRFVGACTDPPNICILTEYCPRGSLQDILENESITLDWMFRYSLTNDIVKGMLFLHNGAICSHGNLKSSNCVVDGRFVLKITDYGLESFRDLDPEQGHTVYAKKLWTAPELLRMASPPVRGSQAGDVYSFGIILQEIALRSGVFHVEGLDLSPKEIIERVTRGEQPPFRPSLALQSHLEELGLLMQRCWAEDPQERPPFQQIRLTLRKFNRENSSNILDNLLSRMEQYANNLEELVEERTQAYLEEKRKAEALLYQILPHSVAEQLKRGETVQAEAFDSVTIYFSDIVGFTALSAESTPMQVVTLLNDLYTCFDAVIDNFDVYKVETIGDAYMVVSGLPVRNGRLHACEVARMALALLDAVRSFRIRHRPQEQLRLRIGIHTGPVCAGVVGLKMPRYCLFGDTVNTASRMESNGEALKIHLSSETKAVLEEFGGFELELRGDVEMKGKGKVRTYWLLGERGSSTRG
Method in brief: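 cGMP-sensor HEK293/hNpr1 cells, 1500/well, plated overnight at 37C. 2% GloSensor reagent, 2 h RT. Compound (23 nL pin transfer) 30 min RT, baseline luminescence pre-read. 0.1 nM hNppA, 20 min RT, post-read.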

[6] = target: Atrial natriuretic peptide receptor 2 (Homo sapiens) (UniProt P20594); assay: Natriuretic polypeptide receptor (hNpr2) antagonism - Pilot subtype selectivity assay (AID 1347050; calls by dose curve)
Atrial natriuretic peptide receptor 2 (Homo sapiens), sequence (P20594 whole entry, looked up): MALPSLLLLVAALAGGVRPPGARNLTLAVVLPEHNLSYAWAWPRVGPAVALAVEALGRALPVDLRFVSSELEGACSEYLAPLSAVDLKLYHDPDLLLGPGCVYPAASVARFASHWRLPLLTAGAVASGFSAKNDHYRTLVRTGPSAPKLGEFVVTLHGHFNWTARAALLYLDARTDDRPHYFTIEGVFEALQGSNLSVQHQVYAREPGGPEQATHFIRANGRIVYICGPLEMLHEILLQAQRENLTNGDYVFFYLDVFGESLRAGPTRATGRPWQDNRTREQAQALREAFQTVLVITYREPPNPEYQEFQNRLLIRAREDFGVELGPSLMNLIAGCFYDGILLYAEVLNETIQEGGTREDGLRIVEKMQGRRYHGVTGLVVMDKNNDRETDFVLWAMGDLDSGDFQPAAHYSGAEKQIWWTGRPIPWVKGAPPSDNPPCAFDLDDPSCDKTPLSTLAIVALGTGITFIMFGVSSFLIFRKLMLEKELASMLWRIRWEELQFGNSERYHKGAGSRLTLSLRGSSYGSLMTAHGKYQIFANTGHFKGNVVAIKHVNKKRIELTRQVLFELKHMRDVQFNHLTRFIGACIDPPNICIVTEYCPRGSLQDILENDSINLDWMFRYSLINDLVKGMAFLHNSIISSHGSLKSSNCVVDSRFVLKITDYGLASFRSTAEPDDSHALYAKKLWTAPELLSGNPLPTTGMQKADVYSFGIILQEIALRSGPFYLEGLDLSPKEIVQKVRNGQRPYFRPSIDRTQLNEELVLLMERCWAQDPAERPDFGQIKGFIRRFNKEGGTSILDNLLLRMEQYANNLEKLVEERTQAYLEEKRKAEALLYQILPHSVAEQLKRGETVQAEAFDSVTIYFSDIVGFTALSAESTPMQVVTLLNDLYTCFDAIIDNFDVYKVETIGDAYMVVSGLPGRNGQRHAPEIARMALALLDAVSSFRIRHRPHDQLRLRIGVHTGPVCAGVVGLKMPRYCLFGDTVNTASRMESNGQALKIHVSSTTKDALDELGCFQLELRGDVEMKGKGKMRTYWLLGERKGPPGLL
Method in brief: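 Luminescence from a genetically encoded cGMP luciferase biosensor in hNpr2-expressing HEK293 cells is read before and 20 min after adding 1 nM hNppC. Test compounds, in interplate 1:5 titrations, are added 30-50 min ahead of the agonist.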

[7] = target: Parathyroid hormone/parathyroid hormone-related peptide receptor (Homo sapiens) (UniProt Q03431); assay: qHTS for PTHR1 Agonists: Optimization Screen against the NCGC LOPAC library (AID 1347079);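 further: GloSensor cAMP luminescence in HEK-293 GP2 cells expressing human PTHR1 with IBMX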
Parathyroid hormone/parathyroid hormone-related peptide receptor (Homo sapiens), sequence (Q03431 whole entry, looked up): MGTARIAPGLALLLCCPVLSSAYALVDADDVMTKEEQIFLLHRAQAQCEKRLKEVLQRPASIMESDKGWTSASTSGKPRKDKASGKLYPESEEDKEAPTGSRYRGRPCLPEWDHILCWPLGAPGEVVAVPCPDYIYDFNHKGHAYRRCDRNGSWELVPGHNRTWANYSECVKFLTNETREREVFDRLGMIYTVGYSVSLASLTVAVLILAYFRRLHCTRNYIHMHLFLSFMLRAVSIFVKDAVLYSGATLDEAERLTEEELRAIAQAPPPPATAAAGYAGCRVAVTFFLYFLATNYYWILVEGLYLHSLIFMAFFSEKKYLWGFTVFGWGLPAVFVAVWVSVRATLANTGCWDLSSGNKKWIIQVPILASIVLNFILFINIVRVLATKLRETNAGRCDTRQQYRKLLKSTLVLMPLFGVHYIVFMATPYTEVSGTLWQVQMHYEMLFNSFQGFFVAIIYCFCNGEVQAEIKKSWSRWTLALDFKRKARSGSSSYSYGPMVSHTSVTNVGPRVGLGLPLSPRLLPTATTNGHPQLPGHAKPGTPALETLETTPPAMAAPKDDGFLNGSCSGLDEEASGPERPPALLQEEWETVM
Text: The goal of the proposed studies is to discover new compounds that act as potent agonists on the parathyroid hormone receptor type-1 (PTHR1). The PTHR1 plays critical roles in maintaining blood calcium and phosphate levels, as well as in controlling bone remodeling. PTHR1 agonists could thus be useful for treating diseases such as hypoparathyroidism and osteoporosis. In the former disease, an agonist drug would help maintain normal blood calcium and phosphate levels under conditions of parathyroid hormone deficiency. In the latter disease, an agonist drug would stimulate new bone formation and thus reduce the risk of fracture, under conditions of bone fragility, as occurs in aging. We performed an optimization assay of the quantitative high-throughput screening (qHTS) for the parathyroid hormone receptor type-1 (PTHR1) against the NCGC LOPAC library collection of […] compounds using a unique HEK-293-derived cell line (GP2) that expresses the PTHR1 and a GloSensor cAMP reporter construct. Increase in signal (activation / agonist) is the desired outcome for compounds of interest. NIH Chemical Genomics Center [NCGC] […]
Reagents / Controls: M-PTH (1-15) peptide hormone fragments was provided by the assay provider and was used as a control. […] Luminescence signal was obtained using the PerkinElmer ViewLux plate reader after 15min or room temperature incubation.

[8] = target: T1, Tyrosine-protein phosphatase non-receptor type substrate 1 (Homo sapiens) + Leukocyte surface antigen CD47 (Homo sapiens) (UniProt P78324+Q08722); assay: CD47-SIRPalpha protein protein interaction - LANCE assay qHTS validation (AID 1347057; active means well fitted curve in the direction sought with a large enough effect in the signal ratio, with a control signal flat, not every such curve was filed as active; the % refers to the signal ratio; further: series mostly up to about 38 µM)
T1 sequence (P78324 whole entry, looked up, the tested form may be a part): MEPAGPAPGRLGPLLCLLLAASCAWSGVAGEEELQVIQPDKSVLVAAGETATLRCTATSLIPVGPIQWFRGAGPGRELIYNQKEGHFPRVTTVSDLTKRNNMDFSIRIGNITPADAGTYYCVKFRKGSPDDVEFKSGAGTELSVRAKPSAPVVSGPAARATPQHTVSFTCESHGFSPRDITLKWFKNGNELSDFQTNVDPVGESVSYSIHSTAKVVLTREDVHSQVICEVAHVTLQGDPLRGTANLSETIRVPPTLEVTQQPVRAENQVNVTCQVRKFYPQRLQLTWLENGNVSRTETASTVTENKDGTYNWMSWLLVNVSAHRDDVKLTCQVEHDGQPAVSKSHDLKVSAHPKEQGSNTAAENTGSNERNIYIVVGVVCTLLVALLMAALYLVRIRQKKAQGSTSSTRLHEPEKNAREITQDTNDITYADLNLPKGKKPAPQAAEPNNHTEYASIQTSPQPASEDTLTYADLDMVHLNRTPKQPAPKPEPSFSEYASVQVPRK
T1 sequence (Q08722 whole entry, looked up, the tested form may be a part): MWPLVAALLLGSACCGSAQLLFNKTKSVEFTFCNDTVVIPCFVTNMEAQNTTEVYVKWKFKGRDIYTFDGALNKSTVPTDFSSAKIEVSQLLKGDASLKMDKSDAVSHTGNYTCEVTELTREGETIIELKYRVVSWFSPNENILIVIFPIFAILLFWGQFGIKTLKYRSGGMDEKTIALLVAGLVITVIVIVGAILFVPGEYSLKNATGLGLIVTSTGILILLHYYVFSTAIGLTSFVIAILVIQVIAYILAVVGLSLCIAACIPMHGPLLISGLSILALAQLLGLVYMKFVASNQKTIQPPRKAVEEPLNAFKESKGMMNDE
Method in brief: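 Inhibition of soluble CD47/SIRPalpha ectodomain association by titrated compounds, measured as 665/615 nm time-resolved FRET ratio after sequential 30 min room-temperature incubations.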

[9] = target: T1, Tyrosine-protein phosphatase non-receptor type substrate 1 (Homo sapiens) + Leukocyte surface antigen CD47 (Homo sapiens); assay: CD47-SIRPalpha protein protein interaction - HTRF assay qHTS validation (AID 1347058; active means well fitted curve in the direction sought with a large enough effect in the signal ratio, not every such curve was filed as active; the % refers to the signal ratio; further: series mostly up to about 38 µM)
Method in brief: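 Soluble extracellular domains (6His-CD47, Avi-tag-biotinylated SIRPalpha) in PBS pH 7.4 with 0.05% IGEPAL CA-630. Compounds were preincubated 30 min at RT with CD47 and anti-His-Eu, then SIRPalpha and SAV-XL665 were added. TR-FRET 665/615 ratio.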

[10] = target: T1, Tyrosine-protein phosphatase non-receptor type substrate 1 (Homo sapiens) + Leukocyte surface antigen CD47 (Homo sapiens); assay: CD47-SIRPalpha protein protein interaction - Alpha assay qHTS validation (AID 1347059);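 further: bead proximity luminescence from CD47 binding SIRPalpha after compound preincubation with SIRPalpha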
Method in brief: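 SIRPalpha-biotin 25 nM + cpd, 30 min RT, dark; add CD47-His 12.5 nM, 30 min; add Ni-NTA/SAV beads 10 ug/mL, 30 min; AlphaScreen. Buffer PBS pH 7.4 + 0.05% IGEPAL CA-630. Non-biotinylated SIRPalpha as control inhibitor.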

SMILES: CCCCCCCCCCCCCCCC(=O)O[C@H]1[C@@H](O)[C@@H](O)[C@@H]([C@H](NC(=O)[C@@H]2C[C@@H](CCC)CN2C)[C@H](C)Cl)O[C@@H]1SC
- Potency [1]: inactive
- Potency [2]: inactive
- Potency [3]: inactive

SMILES: CCCCn1c(=O)n(Cc2ccccc2F)c(=O)c2[nH]c(Cc3ccc(NC(C)=O)cc3)nc21
- Potency [1]: inactive
- Potency [2]: inactive
- Potency [3]: inactive

SMILES: Cc1ccc2c(=O)c3cccc(CC(=O)O)c3oc2c1C
- Potency [1]: inactive
- Potency [2]: inactive
- Potency [3]: inactive

SMILES: COc1ccc(-c2cc3nccn3c(Nc3ncccc3C(N)=O)n2)cc1OC
- Potency [1]: 6.51 µM (active)
- Potency [3]: inactive

SMILES: COc1cc(Nc2nc3ccccc3nc2NS(=O)(=O)c2ccc(NC(=O)c3ccc(C)c(OC)c3)cc2)cc(OC)c1
- Potency [1]: inactive
- Potency [2]: inactive
- Potency [3]: inactive

SMILES: Cc1ccc(S(=O)(=O)Nc2nc3ccccc3nc2Nc2ccc3nsnc3c2)cc1
- Potency [1]: inactive and 20.6 µM (active)
- Potency [2]: inactive and 2.91 µM (active)
- Potency [3]: inactive

SMILES: Cc1ccccc1C(=O)c1ccc(Nc2ccc(Br)cc2N)cc1Cl
- Potency [1]: 14.6 µM (active)
- Potency [2]: 20.6 µM (active)
- Potency [3]: 9.35 µM (active)

SMILES: COc1ccc(-c2ccc3ncc4c(c3c2)n(-c2ccc(N3CCNCC3)c(C(F)(F)F)c2)c(=O)n4C)cn1
- Potency [1]: 0.0231 µM (active)
- Potency [2]: 8.3 nM (active) and 184 nM (active) and 206 nM (active)
- Potency [3]: 6.62 µM (active)

SMILES: O=C1NC(=O)C(c2cnc3ccccn23)=C1c1cn2c3c(cccc13)CN(C(=O)N1CCOCC1)CC2
- Potency [1]: 5.8 µM (active)
- Potency [3]: 0.59 µM (active)

SMILES: CN(C)CCCNC(=O)c1ccc(-c2cc(O)c3ncccc3c2)cc1
- Potency [1]: 18.4 µM (active)
- Potency [3]: inactive

SMILES: NC(=O)c1ncn([C@@H]2O[C@H](CO)[C@@H](O)[C@@H]2O)n1
- Potency [2]: inactive

SMILES: CN(C)CC[C@H](CSc1ccccc1)Nc1ccc(S(=O)(=O)NC(=O)c2ccc(N3CCN(Cc4ccccc4-c4ccc(Cl)cc4)CC3)cc2)cc1[N+](=O)[O-]
- Potency [2]: inactive
- Potency [3]: inactive

SMILES: C=CC(=O)Nc1cccc(Sc2nc(Nc3ccc(N4CCN(C)CC4)cc3)ncc2Cl)c1
- Potency [2]: 23.1 µM (active)

SMILES: CN1c2ccccc2C(=O)N2CCc3c([nH]c4ccccc34)C21 (stereo not given)
- Potency [2]: inactive and 1.84 µM (active)
- Potency [3]: inactive

SMILES: C[C@H]1O[C@@H](n2cc(F)c(=O)[nH]c2=O)[C@H](O)[C@H]1O
- Potency [2]: 18.7 µM (active)
- outcome [4]: inactive
- outcome [5]: inactive
- outcome [6]: inactive
- Potency [3]: inactive
- outcome [7]: inactive

SMILES: CC1(C)OC2CC3C4CC(F)C5=CC(=O)C=CC5(C)C4C(O)CC3(C)[C@]2(C(=O)CO)O1 (stereo not given in full)
- Potency [2]: inactive

SMILES: C[C@]12C=CC(=O)C=C1CC[C@@H]1[C@@H]2[C@@H](O)C[C@@]2(C)[C@@H]1CC[C@]2(O)C(=O)CO
- Potency [2]: inactive
- Potency [3]: inactive

SMILES: CC[C@]1(O)C[C@H]2CN(CCC3=c4ccccc4=N[C]3[C@@](C(=O)OC)(c3cc4c(cc3OC)N(C)[C@H]3[C@@](O)(C(N)=O)[C@H](O)[C@]5(CC)C=CCN6CC[C@]43[C@@H]65)C2)C1
- Potency [2]: 1.48 µM (active)
- Potency [3]: 1.66 µM (active)

SMILES: O=C(Nc1ccccc1)Nc1ccc(-c2ccc(C(=O)[C@H]3CCC[C@H]3C(=O)O)cc2)cc1
- Potency [2]: inactive
- Potency [3]: inactive

SMILES: Cc1cccc(-c2[nH]c(C(C)(C)C)nc2-c2ccc3c(c2)OCO3)n1
- Potency [2]: 10.3 µM (active)

SMILES: N#CC(c1ccc(Cl)cc1)c1c(Cl)cc(-n2ncc(=O)[nH]c2=O)cc1Cl (stereo not given)
- Potency [2]: inactive
- Potency [3]: inactive

SMILES: COc1ccnc(CS(=O)c2nc3ccc(OC(F)F)cc3[nH]2)c1OC (stereo not given)
- Potency [2]: inactive
- Potency [3]: inactive

SMILES: CCCCC[C@H](O)C=C[C@H]1[C@H](O)CC(=O)[C@H]1CCCCCCC(=O)O
- Potency [2]: inactive

SMILES: CCC(=C(CC)c1ccc(O)cc1)c1ccc(O)cc1
- Potency [2]: inactive

SMILES: CCOc1ccccc1N=Nc1c(C)[nH]n(-c2nc(-c3ccccc3)cs2)c1=O
- Potency [2]: inactive
- Potency [3]: inactive

SMILES: CCOC(=O)[C@@H](N)CCC(=O)N[C@@H](CSCc1ccccc1)C(=O)N[C@@H](C(=O)OCC)c1ccccc1
- Potency [2]: inactive

SMILES: CC(C)[C@H](O)C(=O)N[C@@H](C)C(=O)N[C@@H]1C(=O)N(C)CCc2ccccc21
- Potency [2]: inactive
- Potency [3]: inactive

SMILES: C=CCc1cccc(C=NNC(=O)CN2CCN(Cc3ccccc3)CC2)c1O
- Potency [2]: 10.5 µM (active)
- outcome [4]: inactive
- outcome [5]: inactive
- outcome [6]: inactive
- Potency [3]: 13.2 µM (active)
- outcome [8]: inactive
- outcome [9]: inactive
- outcome [10]: inactive
- outcome [7]: inactive

SMILES: N#Cc1ccc(Oc2ccc3c(c2)COB3O)cc1
- Potency [2]: inactive

SMILES: NS(=O)(=O)c1ccc(Nc2nc(OCC3CCCCC3)c3[nH]cnc3n2)cc1
- Potency [2]: inactive

SMILES: CN1N=C(N)c2cn([C@@H]3O[C@H](COP(=O)(O)O)[C@@H](O)[C@@H]3O)c3ncnc1c23
- Potency [2]: 0.833 µM (active)

SMILES: CC(C)(C)c1[nH]cnc1C=c1[nH]c(=O)c(=Cc2ccccc2)[nH]c1=O
- Potency [2]: 0.0024 µM (active)
- Potency [3]: 0.003 µM (active)

SMILES: CCCCCCCCCCCCCC(=O)N[C@H](CO)[C@H](O)c1ccc([N+](=O)[O-])cc1
- Potency [2]: inactive

SMILES: CC(=O)Nc1cccc(-n2c(=O)n(C3CC3)c(=O)c3c(Nc4ccc(I)cc4F)n(C)c(=O)c(C)c32)c1
- Potency [2]: inactive

SMILES: FC(F)(F)c1ccc(C=Cc2nc(COc3ccc(CCCCn4ccnn4)cc3)co2)cc1
- Potency [2]: inactive

SMILES: O=C(O)c1ccc(O)c2ncc(N3CCOCC3)cc12
- Potency [2]: inactive

SMILES: COc1cc(F)c(C(C)C)cc1-c1ccc(C(F)(F)F)cc1CN1C(=O)O[C@H](c2cc(C(F)(F)F)cc(C(F)(F)F)c2)[C@@H]1C
- Potency [2]: inactive

SMILES: Cc1ccc2c(c1)c1c(n2CCc2ccc(C)nc2)CCN(C)C1
- Potency [2]: inactive

SMILES: C[C@@H]1CCO[C@H]2Cn3cc(C(=O)NCc4ccc(F)cc4F)c(=O)c(O)c3C(=O)N12
- Potency [2]: inactive

SMILES: C=CC[N+]1([C@H]2C[C@H]3[C@@H]4CC[C@H]5C[C@H](O)[C@@H](N6CCOCC6)C[C@]5(C)[C@@H]4CC[C@]3(C)[C@H]2OC(C)=O)CCCC1
- Potency [2]: inactive
